Reference: PubChem BioAssay (EPA / NIEHS)
Where “and” joins values, the source holds several entries; their conditions need not be identical. Equal entries are not always repeated. Results filed as inconclusive are left out. The source holds several records for some structures; these can differ, active in one and inactive in another. Calls of active or inactive are those of the source. How the source made its calls: active means hit-call score of the fitted dose curve at least 0.9, where 1 is the maximum; inconclusive means response in the unintended direction; inactive means score below 0.9.

target: human Retinoic Acid Receptor beta (RARb), RARB (gene 5915) (UniProt P10826); experiment: ATG_RARb_TRANS: Attagene TRANS-FACTORIAL HepG2 Assay for human Retinoic Acid Receptor beta (AID 2283004)
Procedure, shortened: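 Readout is reporter mRNA induction: RNA reverse-transcribed, PCR-amplified, FAM-labelled, HpaI-cut and resolved by capillary electrophoresis. Transiently transfected HepG2 cells carrying exogenous NR–Gal4 chimeras were dosed for 24 h; activity fitted upward relative to DMSO.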

Sequence of human Retinoic Acid Receptor beta (RARb), RARB (gene 5915) (P10826 whole entry, looked up, the tested form may be a part): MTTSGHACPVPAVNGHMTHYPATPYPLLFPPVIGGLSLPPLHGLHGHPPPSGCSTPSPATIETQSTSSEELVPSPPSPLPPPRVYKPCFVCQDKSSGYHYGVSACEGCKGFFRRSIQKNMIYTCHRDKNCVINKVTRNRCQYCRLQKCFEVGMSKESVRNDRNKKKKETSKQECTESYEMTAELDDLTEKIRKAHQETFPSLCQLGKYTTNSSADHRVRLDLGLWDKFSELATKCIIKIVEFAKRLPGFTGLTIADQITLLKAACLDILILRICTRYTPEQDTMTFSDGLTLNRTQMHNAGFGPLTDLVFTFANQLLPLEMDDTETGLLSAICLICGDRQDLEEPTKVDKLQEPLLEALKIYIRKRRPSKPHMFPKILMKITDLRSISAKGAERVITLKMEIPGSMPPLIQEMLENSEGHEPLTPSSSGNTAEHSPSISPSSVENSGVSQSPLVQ

SMILES | outcome
CCOC=O | inactive
O=C(c1cc(O)c(O)c(O)c1)c1ccc(O)c(O)c1O | inactive
Cc1ccccc1OCC(=O)O | inactive

target: Retinoic acid receptor alpha (Homo sapiens) (UniProt P10276); experiment: ATG_RARa_TRANS: Attagene TRANS-FACTORIAL HepG2 Assay for human Retinoic Acid Receptor alpha (RARa) (AID 2283005)
Procedure, shortened: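 Reporter transcripts, measured by RT-PCR with fluorescent labeling and capillary electrophoresis after 24 h dosing, reflect activity of an exogenous human RARa–GAL4 fusion in transiently transfected HepG2. Fitted for increase relative to DMSO.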

Sequence of Retinoic acid receptor alpha (Homo sapiens) (P10276 whole entry, looked up, the tested form may be a part): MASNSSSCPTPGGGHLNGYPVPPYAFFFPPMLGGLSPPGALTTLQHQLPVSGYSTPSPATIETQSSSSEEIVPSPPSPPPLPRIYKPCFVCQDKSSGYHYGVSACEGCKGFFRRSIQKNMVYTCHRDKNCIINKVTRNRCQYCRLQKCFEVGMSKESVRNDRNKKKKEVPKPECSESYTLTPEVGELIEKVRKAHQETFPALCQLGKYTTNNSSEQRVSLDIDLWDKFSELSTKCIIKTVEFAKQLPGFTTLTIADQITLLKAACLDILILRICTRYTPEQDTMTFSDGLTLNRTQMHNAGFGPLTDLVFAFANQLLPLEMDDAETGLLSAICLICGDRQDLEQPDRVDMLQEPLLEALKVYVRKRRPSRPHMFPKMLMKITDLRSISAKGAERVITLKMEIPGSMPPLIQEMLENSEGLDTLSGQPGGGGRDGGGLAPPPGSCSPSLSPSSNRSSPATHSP

SMILES | outcome
CCC(=O)O | inactive
CCO[Si](CCC1CCC2OC2C1)(OCC)OCC (stereo not drawn) | inactive
CCO[Si](C)(C)OCC | inactive
O=C(OC(=O)C(F)(F)C(F)(F)F)C(F)(F)C(F)(F)F | inactive
OCC1CCC(CO)CC1 (stereo not drawn) | inactive
CCc1cccc(CC)c1N(COC)C(=O)CS(=O)(=O)O | inactive
CCC1CO1 (stereo not drawn) | inactive
FC(F)(F)C1(F)C(F)(F)C(F)(F)C(F)(F)C(F)(C(F)(F)F)C1(F)F (stereo not drawn) | inactive
CC1CCC(C(=O)O)CC1 (stereo not drawn) | inactive
CCCCCCCCCCCC[N+](C)(C)CCCCCCCCCCCC | inactive
CCCCCCC(C)(C)C(=O)O | inactive
C=CC(=O)OCCC(F)(F)C(F)(F)C(F)(F)C(F)(F)C(F)(F)C(F)(F)F | inactive
O=C(Nc1cccc([N+](=O)[O-])c1)c1cc2ccccc2cc1O | inactive

target: Peroxisome proliferator-activated receptor gamma (Homo sapiens) (UniProt P37231); experiment: ATG_PPARg_TRANS: Attagene TRANS-FACTORIAL HepG2 Assay for human Peroxisome Proliferator-activated Receptor-gamma (PPARg) (AID 2283007)
Procedure, shortened: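 HepG2 cells are transiently transfected with GAL4-UAS reporter units driven by chimeric NR-Gal4 fusions and dosed for 24 h. Reporter mRNA is quantified by RT-PCR, 6-FAM labelling, HpaI digestion and capillary electrophoresis. Induction is scored against DMSO.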

Sequence of Peroxisome proliferator-activated receptor gamma (Homo sapiens) (P37231 whole entry, looked up, the tested form may be a part): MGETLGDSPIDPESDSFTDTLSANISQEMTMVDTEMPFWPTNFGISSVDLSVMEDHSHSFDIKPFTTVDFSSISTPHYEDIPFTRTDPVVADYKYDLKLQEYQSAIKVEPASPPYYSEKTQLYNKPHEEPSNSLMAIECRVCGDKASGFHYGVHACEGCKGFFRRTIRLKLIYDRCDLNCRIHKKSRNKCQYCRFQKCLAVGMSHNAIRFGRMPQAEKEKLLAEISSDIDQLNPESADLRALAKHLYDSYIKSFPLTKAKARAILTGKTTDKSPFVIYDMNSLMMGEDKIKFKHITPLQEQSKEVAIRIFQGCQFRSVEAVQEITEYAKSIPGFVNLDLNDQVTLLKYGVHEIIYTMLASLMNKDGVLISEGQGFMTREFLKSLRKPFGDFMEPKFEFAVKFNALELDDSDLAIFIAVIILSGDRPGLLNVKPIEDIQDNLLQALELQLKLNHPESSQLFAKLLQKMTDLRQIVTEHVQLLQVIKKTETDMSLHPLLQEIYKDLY

SMILES | outcome | AC50
Cc1cc(C(C)(C)C)c(O)c(C(C)(C)C)c1 | inactive | 
C=C(c1ccc(C(=O)O)cc1)c1cc2c(cc1C)C(C)(C)CCC2(C)C |  | 11.1 µM (active) and 14.2 µM (active)
CCOC=C(C(=O)OCC)C(=O)OCC | inactive | 
Nc1cc(Cl)c(-c2cc(Cl)c(N)cc2Cl)cc1Cl |  | 14.5 µM (active)
CCC(=O)O | inactive | 
CNNCc1ccc(C(=O)NC(C)C)cc1 | inactive | 
CCO[Si](CCC1CCC2OC2C1)(OCC)OCC (stereo not drawn) | inactive | 
O=S(=O)(c1ccc(OCc2ccccc2)cc1)c1ccccc1O |  | 0.66 µM (active)
O=c1cc(-c2ccccc2)oc2ccc3ccccc3c12 | inactive | 0.708 µM (active)
CCc1ccccc1O | inactive | 
CCC(=O)C=Cc1ccc(OC)cc1 |  | 24.6 µM (active)
O=CC(F)(F)C(F)(F)C(F)(F)F | inactive | 
CCCCCC(C)OC(=O)COc1ccc(Cl)c2cccnc12 (stereo not drawn) |  | 34.9 µM (active)
O=C(OC(=O)C(F)(F)C(F)(F)F)C(F)(F)C(F)(F)F | inactive | 
OCC1CCC(CO)CC1 (stereo not drawn) | inactive | 
CCc1cccc(CC)c1N(COC)C(=O)CS(=O)(=O)O | inactive | 

SMILES | outcome | AC50
O=C1Cc2ccccc2N1c1c(Cl)cccc1Cl | inactive | 
O=C(Nc1ccc(Cl)c(Cl)c1)c1cc(Cl)cc(Cl)c1O |  | 4.33 µM (active)
CCCCCCc1ccc(N)cc1 | inactive | 
CC1CCC(C(=O)O)CC1 (stereo not drawn) | inactive | 
CCCCCCOC(=O)c1ccc(O)cc1 |  | 23.2 µM (active)
CCCCCCCCCCCC[N+](C)(C)CCCCCCCCCCCC | inactive | 
CCCCCCC(C)(C)C(=O)O |  | 46.3 µM (active)
COC(=O)C(F)(F)C(F)(F)C(F)(F)F | inactive | 
CCCCc1ccc2ccccc2c1S(=O)(=O)O |  | 45.4 µM (active)
C=CC(=O)OCCC(F)(F)C(F)(F)C(F)(F)C(F)(F)C(F)(F)C(F)(F)F | inactive | 
O=C(Nc1cccc([N+](=O)[O-])c1)c1cc2ccccc2cc1O |  | 6.92 µM (active)
Cc1cncc(C)c1 | inactive | 
Cc1cc(=O)oc2cc(O)ccc12 | inactive | 
CCCCCCCCCCCC[N+](C)(C)Cc1ccccc1 | inactive | 
NNc1nc(-c2ccc([N+](=O)[O-])cc2)cs1 |  | 5.61 µM (active)
